Laboratory results taken from ChEMBL document CHEMBL3988442, “University of Dundee, Small-Polar-MMV Screening Library” (2021).
For some assays here: Measured potencies and affinities stand elsewhere.

Key:
Parameters in all cases: scale not given: direction of the effect not stated beside the values
[1] = target: Protein translocase subunit SecA (Escherichia coli (strain K12)) (UniProt P10408); experiment: Assay to Identify E. coli SecA ATPase Inhibitors; format: functional; settings: 30 µM
[2] = target: T1, Ubiquitin-activating enzyme e1, putative (Leishmania donovani (strain BPK282A1)) (UniProt E9BSI1); experiment: Leishmania donovani Ubiquitin Activating Enzyme (LdE1); format: functional; settings: 30 µM
T1 sequence (whole entry): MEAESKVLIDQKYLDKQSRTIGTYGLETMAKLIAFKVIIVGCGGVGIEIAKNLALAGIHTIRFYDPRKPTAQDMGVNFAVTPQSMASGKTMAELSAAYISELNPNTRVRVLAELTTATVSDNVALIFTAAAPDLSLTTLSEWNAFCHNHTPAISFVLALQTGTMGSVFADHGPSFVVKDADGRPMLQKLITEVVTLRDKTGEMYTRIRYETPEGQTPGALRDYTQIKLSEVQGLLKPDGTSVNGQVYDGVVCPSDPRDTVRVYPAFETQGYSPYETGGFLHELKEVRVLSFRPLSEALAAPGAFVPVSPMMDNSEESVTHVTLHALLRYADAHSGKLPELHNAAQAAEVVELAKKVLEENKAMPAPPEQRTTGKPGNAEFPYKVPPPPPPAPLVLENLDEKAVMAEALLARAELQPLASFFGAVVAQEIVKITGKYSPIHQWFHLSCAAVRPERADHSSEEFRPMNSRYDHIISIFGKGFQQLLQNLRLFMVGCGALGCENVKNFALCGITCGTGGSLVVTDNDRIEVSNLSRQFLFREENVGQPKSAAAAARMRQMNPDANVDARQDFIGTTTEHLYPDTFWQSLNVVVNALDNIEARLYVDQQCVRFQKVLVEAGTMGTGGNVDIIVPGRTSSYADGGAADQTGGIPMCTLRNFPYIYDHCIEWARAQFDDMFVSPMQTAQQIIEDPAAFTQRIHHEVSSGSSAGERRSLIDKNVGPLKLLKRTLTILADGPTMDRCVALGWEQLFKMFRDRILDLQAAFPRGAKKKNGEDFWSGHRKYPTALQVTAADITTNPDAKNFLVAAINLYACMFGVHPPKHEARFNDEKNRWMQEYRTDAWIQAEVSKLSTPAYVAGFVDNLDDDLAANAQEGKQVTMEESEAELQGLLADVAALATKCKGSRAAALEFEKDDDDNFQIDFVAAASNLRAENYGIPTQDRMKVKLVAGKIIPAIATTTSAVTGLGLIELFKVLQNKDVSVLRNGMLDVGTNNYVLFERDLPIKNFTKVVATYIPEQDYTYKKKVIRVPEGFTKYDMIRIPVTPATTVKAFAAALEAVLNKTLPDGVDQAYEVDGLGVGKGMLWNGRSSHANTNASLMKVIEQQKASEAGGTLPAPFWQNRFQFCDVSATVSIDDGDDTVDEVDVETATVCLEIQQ

[3] = target: AMP-activated protein kinase, AMPK (Homo sapiens) (UniProt P54646+O43741+P54619+Q9UGJ0+Q9Y478+Q13131+Q9UGI9); experiment: AMP-dependent Kinase enzyme assay. An in vitro enzyme assay that detects ADP turnover that is directly proportional to AMPK activity. This uses naive AMPK that is activated during the assay with MK-8722; format: functional; settings: 30 µM
[4] = target: Sialic acid-binding Ig-like lectin 9 (Homo sapiens) (UniProt Q9Y336); experiment: Hs-Siglec9 ALPHAscreen SOP 20170721; settings: 10 µM
Trypanosoma cruzi = experiment: Trypanosoma cruzi phosphomannomutase and mannose-1-phosphate guanylyltransferase assay; format: functional; settings: 10 µM
[5] = target: T2, Arginase-2, mitochondrial (Homo sapiens) (UniProt P78540); experiment: in vitro enzyme assay to detect the production of urea directly proportional to the activity of Arginase II; format: functional; settings: 33.3 µM; also: in the data most compounds retested in dose-response had high values
T2 sequence (whole entry): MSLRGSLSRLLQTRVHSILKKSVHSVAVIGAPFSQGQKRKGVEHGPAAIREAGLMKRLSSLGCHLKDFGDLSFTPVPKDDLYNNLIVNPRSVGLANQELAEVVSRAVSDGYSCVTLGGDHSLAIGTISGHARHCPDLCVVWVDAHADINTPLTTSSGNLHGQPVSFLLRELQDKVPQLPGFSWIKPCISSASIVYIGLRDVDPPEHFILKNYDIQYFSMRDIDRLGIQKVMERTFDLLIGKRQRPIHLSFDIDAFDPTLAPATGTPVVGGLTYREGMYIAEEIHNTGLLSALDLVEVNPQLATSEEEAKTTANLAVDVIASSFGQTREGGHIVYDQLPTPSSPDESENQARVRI

[6] = target: T3, Proteasome subunit beta (Trypanosoma cruzi) (UniProt O96673); experiment: Trypanosoma cruzi proteasome chymotrypsin-like activity (TcProtChymo) assay.; also: in the data most compounds retested in dose-response had high values; format: functional; settings: 9.37 µM
T3 sequence (whole entry): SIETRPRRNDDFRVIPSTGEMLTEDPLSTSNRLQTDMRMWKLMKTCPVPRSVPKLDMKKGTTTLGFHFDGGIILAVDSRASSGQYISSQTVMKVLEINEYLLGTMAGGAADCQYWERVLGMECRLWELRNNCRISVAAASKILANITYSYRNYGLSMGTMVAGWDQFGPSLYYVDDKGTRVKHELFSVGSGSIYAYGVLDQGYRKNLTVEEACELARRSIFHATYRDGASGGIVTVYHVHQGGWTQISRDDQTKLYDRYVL

Homo sapiens = species: Homo sapiens; experiment: To identify inhibition of the IFN signalling (Jak-Stat) pathway via expression of an eGFP reporter gene under the control of an IFN-stimulated response element (ISRE) containing MxA promoter.; format: functional; settings: 30 µM
[7] = target: T4, Tyrosyl-tRNA synthetase, putative (Trypanosoma cruzi (strain CL Brener)) (UniProt Q4DSP6); experiment: Trypanosoma cruzi tyrosyl tRNA synthetase (TcYRS) _High Tyrosine SOP; format: functional; settings: 30 µM; also: in the data most compounds retested in dose-response had high values
T4 sequence (whole entry): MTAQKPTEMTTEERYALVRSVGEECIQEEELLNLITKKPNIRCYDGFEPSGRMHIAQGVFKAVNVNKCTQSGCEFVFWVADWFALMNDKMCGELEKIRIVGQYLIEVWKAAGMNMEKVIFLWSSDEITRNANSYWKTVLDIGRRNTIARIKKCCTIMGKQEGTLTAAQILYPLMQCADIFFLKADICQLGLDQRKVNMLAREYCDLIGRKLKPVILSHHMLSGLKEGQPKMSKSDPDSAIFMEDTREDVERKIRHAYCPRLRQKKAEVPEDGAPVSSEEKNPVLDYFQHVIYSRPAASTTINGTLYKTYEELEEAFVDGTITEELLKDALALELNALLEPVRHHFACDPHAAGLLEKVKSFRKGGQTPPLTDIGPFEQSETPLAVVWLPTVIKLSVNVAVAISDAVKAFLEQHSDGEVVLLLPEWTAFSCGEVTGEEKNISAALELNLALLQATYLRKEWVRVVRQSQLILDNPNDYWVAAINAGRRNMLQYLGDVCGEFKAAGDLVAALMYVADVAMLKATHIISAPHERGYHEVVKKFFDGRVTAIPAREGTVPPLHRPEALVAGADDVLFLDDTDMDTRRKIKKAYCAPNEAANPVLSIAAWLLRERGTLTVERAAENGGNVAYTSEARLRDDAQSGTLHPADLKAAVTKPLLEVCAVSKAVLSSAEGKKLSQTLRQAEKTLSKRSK

[8] = target: T4, Tyrosyl-tRNA synthetase, putative (Trypanosoma cruzi (strain CL Brener)); experiment: Trypanosoma cruzi tyrosyl tRNA synthetase (TcYRS) SOP; format: functional; settings: 30 µM
[9] = target: Chromo domain-containing protein 1 (Saccharomyces cerevisiae (strain ATCC 204508 / S288c) (Baker's yeast)) (UniProt P32657); experiment: ScCHD-1 Enzyme Inhibition Assay; format: functional; settings: 30 µM; also: in the data most compounds retested in dose-response had high values
Chromo domain-containing protein 1 (Saccharomyces cerevisiae (strain ATCC 204508 / S288c) (Baker's yeast)), sequence (P32657 whole entry, the tested form may be a part): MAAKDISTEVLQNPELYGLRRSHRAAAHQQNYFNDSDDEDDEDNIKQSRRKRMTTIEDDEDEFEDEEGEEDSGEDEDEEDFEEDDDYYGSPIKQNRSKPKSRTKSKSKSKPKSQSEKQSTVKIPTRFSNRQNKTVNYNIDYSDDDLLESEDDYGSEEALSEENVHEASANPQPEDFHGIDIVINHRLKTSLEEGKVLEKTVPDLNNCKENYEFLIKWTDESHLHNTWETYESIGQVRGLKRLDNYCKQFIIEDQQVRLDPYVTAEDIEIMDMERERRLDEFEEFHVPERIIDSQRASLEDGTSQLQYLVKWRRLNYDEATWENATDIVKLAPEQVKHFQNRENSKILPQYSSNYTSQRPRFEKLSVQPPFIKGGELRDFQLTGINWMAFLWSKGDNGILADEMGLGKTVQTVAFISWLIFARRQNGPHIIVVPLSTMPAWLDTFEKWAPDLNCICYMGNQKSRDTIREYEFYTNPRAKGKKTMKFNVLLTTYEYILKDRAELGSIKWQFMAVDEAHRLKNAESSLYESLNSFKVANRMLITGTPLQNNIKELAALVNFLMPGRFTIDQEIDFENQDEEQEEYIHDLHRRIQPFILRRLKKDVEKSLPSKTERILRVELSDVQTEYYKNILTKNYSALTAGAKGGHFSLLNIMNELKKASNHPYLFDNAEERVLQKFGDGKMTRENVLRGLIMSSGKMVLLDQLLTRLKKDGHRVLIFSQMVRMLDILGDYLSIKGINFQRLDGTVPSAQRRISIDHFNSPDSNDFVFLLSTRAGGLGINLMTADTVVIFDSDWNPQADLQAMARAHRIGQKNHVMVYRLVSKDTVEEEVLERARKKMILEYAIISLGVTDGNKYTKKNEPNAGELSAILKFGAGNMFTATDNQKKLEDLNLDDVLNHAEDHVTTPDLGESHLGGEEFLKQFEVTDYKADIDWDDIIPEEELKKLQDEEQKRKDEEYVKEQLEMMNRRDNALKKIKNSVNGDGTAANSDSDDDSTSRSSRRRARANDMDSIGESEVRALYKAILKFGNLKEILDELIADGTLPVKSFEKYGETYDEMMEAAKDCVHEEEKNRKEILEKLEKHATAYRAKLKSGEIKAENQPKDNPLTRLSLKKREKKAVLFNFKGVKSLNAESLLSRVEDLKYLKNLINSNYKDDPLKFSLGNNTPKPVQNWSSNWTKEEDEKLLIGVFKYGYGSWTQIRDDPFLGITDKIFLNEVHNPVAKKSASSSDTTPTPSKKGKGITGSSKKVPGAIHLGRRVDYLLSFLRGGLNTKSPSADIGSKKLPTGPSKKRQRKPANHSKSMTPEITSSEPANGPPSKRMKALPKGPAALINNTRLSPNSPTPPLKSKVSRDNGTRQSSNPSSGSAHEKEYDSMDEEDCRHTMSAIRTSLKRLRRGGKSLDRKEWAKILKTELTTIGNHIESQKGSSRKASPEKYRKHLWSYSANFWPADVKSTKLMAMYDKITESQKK

Protein translocase subunit SecA (Escherichia coli (strain K12)), sequence (P10408 whole entry): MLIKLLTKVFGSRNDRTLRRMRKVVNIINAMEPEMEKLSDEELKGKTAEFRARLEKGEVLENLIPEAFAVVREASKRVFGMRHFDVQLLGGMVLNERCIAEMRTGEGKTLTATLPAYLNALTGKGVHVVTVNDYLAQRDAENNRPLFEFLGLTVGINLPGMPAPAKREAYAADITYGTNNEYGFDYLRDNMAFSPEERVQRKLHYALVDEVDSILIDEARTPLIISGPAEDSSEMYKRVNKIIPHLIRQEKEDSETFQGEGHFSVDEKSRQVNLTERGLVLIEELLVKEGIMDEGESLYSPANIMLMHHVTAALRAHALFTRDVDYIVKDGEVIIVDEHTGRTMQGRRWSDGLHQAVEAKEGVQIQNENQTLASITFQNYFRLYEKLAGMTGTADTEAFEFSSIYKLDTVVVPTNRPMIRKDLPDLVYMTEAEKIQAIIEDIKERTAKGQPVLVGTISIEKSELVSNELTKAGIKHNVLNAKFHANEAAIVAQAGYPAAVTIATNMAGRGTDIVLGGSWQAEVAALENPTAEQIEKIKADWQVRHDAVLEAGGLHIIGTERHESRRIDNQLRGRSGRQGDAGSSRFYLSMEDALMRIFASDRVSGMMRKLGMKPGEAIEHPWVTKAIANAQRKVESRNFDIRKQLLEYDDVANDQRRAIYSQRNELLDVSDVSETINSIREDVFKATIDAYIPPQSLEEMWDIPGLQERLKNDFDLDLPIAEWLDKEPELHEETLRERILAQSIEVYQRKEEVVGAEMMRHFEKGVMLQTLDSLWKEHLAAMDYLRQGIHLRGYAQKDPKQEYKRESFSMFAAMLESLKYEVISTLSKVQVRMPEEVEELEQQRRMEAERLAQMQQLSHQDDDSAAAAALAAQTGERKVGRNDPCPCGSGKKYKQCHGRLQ
Sialic acid-binding Ig-like lectin 9 (Homo sapiens), sequence (Q9Y336 whole entry): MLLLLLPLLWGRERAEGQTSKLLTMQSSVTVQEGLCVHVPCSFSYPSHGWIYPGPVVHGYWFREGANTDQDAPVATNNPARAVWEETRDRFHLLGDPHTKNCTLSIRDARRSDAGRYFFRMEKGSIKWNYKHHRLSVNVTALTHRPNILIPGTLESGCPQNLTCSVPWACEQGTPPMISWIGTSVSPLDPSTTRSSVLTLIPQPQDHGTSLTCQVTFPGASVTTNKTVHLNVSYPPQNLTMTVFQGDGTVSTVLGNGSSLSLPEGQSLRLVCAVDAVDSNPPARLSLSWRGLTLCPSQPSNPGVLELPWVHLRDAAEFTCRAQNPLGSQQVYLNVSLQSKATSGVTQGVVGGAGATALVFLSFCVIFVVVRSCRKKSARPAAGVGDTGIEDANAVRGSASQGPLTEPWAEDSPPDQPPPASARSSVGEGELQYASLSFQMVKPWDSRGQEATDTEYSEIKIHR

| SMILES | Percent Effect [1] | Percent Effect [2] | Percent Effect [3] | Percent Effect [4] | Percent Effect (Trypanosoma cruzi) | Percent Effect [5] | Percent Effect [6] | Percent Effect (Homo sapiens) | Percent Effect [7] | Percent Effect [8] | Percent Effect [9] |
| --- | --- | --- | --- | --- | --- | --- | --- | --- | --- | --- | --- |
| Cc1cnn(CC2CCCN2C(=O)c2cn(-c3ccccc3)nc2C)c1 (stereo not given) | -2.73% | 2.7% | -10.7% | 13.6% | 1.6% | -3.61% | -4.32% | -0.766% | 7.39% | 11.1% | -6.26% |
| CC(NCc1ccc(F)cc1)c1ccc(OCC(=O)NC2CC2)cc1 (stereo not given) | -1.43% | 6.33% | 9.48% | -4.28% | -6.26% | -7.1% | 18% | 17% | 1.04% | 2.53% | -17.3% |
| Cc1cc(C)n(C2CN(CC(O)COc3ccc(F)cc3)C2)n1 (stereo not given) | -3.4% | -20.8% | 2.93% | 9.67% | -1.12% | 1.42% | -0.169% | -11.2% | 4.85% | -4.88% | -2.37% |
| CC(C)c1nc(C2CCCN2C(=O)c2nccnc2N)no1 (stereo not given) | -6.3% | 16.2% | -11% | 23.1% | 4.18% | -4.99% | 6.1% | 12.1% | 6.93% | 23.2% | -5.79% |
| COCC(=O)N1CCO[C@H]2[C@H](OC)CC[C@@H]21 | -6.12% | 5.41% | 1.82% | -0.654% | -4.79% | 4.78% | 21.8% | 9.88% | 1.08% | 5.13% | 1.01% |
| COCC(C)(O)CNC(=O)COc1ccccc1OC (stereo not given) | -1.78% | 2.74% | 6.7% | -4.63% | -4.31% | 2.27% | 8.52% | 1.8% | 5.38% | 7.5% | -3.71% |
| CC(=O)N1CCCCC1c1cc(C(=O)N2CCOCC2)[nH]n1 (stereo not given) | -1.41% | 14.9% | 11% | -1.29% | -1.38% | -0.232% | 6.86% | 2.98% | 5.38% | 14.3% | -10.1% |
| Cc1nc2ccccc2nc1CN1CCCC1c1c(C)nn(C)c1C (stereo not given) | -4.48% | 1.27% | 5.44% | 6.81% | 5.44% | -1.94% | 2.23% | 3.07% | 5.21% | 17.7% | -26.1% |
| CC(NC(=O)NCCCc1n[nH]c(N)c1C#N)c1ccccc1 (stereo not given) | -5.52% | 22.8% | 48.4% | -3.62% | 3.68% | -11.8% | 14.8% | 7.81% | 6.4% | 24.1% | -5.91% |
| CCOCC1CN(Cc2cccc(C#N)c2)Cc2nccn2C1 (stereo not given) | -3.99% | -5.48% | 2.91% | 1.44% | -2.38% | -2% | 12.4% | -1.58% | 4.17% | 3.7% | -1.98% |
